Test [1] is described as follows: stimulators of nuclear beta-catenin in C2C12, primary screen, imaging, WNT3A-conditioned medium, mouse C2C12, NPC library (AID 1117326; in the data active = nuclear beta-catenin stimulation mostly above about 4.2%, no sharp cut-off; inactive = mostly below about 10%). The note with it: stronger effect = higher value.
Test [2] in a line: stimulators of insulin release from INS-1E, primary screen, cell-based, 5 mM glucose, NPC library (AID 1117329;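 active = compound raises insulin release from rat beta cells at 5 mM glucose, no numeric limit stated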). Particulars: rat INS-1E insulin secretion, at 10 µM, stronger effect = higher value.
Test [3] is described as follows: growth inhibition of GSK3B-pretreated HCT116 cells – cell-based, CellTiter-Glo, 0.2 to 20 µM (AID 1117336;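 active = compounds lowering colon cancer cell viability after pretreatment blocking the GSK3B kinase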). Particulars: HCT116 viability after GSK3B inhibitor, at 20 µM, stronger effect = higher value. (In general: Cellular ATP, detected with luciferase, serves as a proxy for viable cell number.)
Test [4] in a line: inhibition of endothelial tube formation, primary screen, imaging, VEGF stimulated, CD31 staining, tube area, NPC library (AID 1117340;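 active = compound that reduces growth-factor-driven endothelial tube area in a mixed cell culture, no cutoff stated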). The note with it: VEGF-stimulated ADSC/ECFC co-culture, at 10 µM, stronger effect = higher value.
The nature of test [5]: glucagon-like peptide 1 release enhancers, primary assay, NCI-H716 cell line, NPC library (AID 1117341;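 active = compound raises GLP1 secretion from the human gut endocrine cells, with no numeric limit stated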). Particulars: NCI-H716 cells, at 10 µM, stronger effect = higher value.
Test [6] is described as follows: HCT116 colon cancer cell growth inhibition, primary screen, CellTiter-Glo luminescence, NPC library (AID 1117342;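 active = compounds that lower survival of HCT116 colon cancer cells in the luminescence readout, no numeric limit stated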). Particulars: at 20 µM (top of the series).
Test [7] is described as follows: CellTiter-Glo luminescent readout of SW480 viability loss, NPC library primary (AID 1117343;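 active = compounds that lower viability of the colon cancer cells in the luminescence readout, with no numeric limit stated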). Particulars: CellTiter-Glo luminescence; at 20 µM (top of the series).
Test [8] in a line: decreased DLD-1 cellular survival, CellTiter-Glo luminescent readout, NPC compound collection, primary HTS (AID 1117346;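 active = compounds that lower survival of DLD-1 colon cancer cells in the luminescence readout, no cutoff given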). The note with it: DLD-1 viability, CellTiter-Glo luminescence; at 20 µM (top of the series).
A short description of test [9]: circadian clock period modulators, cell-based, LOPAC library, luminescence reporter (AID 2774).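 Also: values are relative to mean of DMSO wells on each plate.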 Particulars: circadian reporter cells, at 7 µM, actives lie on both sides.
Test [10] in a line: hESC survival regulators, cell-based (AID 493140).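 Also: cells exposed to compounds for four days before counting.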 The note with it: human embryonic stem cell survival screen; stronger effect = higher value.
Test [11] has as its system Hepatitis C virus NS3 helicase. The test is described as follows: HCV NS3 helicase inhibitors, primary screen, biochemical, fluorescence polarization, LOPAC1280 library (AID 687035; in the data active = inhibition above about 37%). Particulars: Purified HCV NS3 helicase, Cy5-dT15 ssDNA binding fluorescence polarization; stronger effect = higher value; concentration not given here.
The nature of test [12]: Cy5 fluorescence quenching or enhancement artefacts, artefact control for HCV NS3 helicase inhibitor project, biochemical, LOPAC1280 (AID 687037). Particulars: Cy5-DNA-NS3h complex fluorescence interference counterscreen. (In general: A counterscreen serves to expose hits that act by an unwanted route or on another target.)
For test [13], the target named is 6-phosphogluconate dehydrogenase, decarboxylating (Homo sapiens) (UniProt P52209). The experiment in a line: 6PGD enzyme inhibitors, primary screen, biochemical, human, recombinant enzyme, NADPH absorbance (AID 1159550;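 active = at least 20% inhibition of 6-phosphogluconate dehydrogenase activity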). The note with it: recombinant 6PGD, NADPH absorbance 341 nm; at 10 µM; stronger effect = higher value.
6-phosphogluconate dehydrogenase, decarboxylating (Homo sapiens), sequence (P52209 whole entry, looked up): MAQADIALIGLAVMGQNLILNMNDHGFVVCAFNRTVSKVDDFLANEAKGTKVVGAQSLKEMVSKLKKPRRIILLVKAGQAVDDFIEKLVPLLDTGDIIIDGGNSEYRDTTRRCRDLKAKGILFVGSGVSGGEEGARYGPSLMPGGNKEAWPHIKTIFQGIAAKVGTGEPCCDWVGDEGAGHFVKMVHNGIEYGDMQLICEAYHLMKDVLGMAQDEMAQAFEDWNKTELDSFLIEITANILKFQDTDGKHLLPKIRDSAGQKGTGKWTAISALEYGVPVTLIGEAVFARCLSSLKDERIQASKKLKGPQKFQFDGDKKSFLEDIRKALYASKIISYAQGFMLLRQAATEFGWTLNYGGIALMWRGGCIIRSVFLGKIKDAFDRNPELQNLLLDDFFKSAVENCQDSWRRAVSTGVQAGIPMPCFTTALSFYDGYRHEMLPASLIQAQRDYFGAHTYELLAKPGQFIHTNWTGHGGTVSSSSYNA
Test [14] can be described thus: differential killing of epithelial or mesenchymal cells, primary screen, imaging, PC-3E GFP, TEM4-18 mCherry, co-culture (AID 1345086;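 active = compounds killing one labelled cell type while sparing the other, by normalised counts and ratio limits, not self-fluorescent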;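 also: cells exposed to compound for 72 h before imaging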;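 as to red/green cell ratio (normalised): normalised mesenchymal count divided by normalised epithelial count so high means epithelial killing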). The note with it: imaging cell counts, at 1 µM.
For test [15], the system named is Aerobactin synthetase IucA (Klebsiella pneumoniae hvKP1). The experiment in a line: Biochemical IucA enzyme inhibition primary screen of the Spectrum library (AID 1346200).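 Also: 100% = wells without compound and 0% = wells lacking enzyme.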 Particulars: malachite green pyrophosphate, A620, at 8 µM, stronger effect = lower value.
Test [16] deals with Aerobactin synthetase IucA (Klebsiella pneumoniae, hypervirulent). The experiment in a line: IucA enzyme inhibition, biochemical, LOPAC library, absorbance readout (AID 1346212).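 Also: 100% = no compound wells and 0% = no enzyme wells.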 Particulars: IucA enzyme assay, absorbance (OD) readout; stronger effect = lower value;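 tested at 8 µM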.
Test [17] in a line: sensitizers of A549 cells to miR-34 induction, primary screen, imaging, A549 dox-inducible miR-34, nuclei and caspase counts (AID 1347080;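 active = compounds whose cell count with miR-34 switched on is under 0.7 times the count with it off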). Particulars: A549 miR-34 inducible, Hoechst nuclei count, 48 h.
Test [18] is described as follows: phospholipid biosynthesis inhibitors in animal cells, primary screen, cell-based, LOPAC library, screen 4 (AID 1347384). The note with it: phospholipid biosynthesis inhibition screen, at 10 µM.
The nature of test [19]: survival rescue of mitochondrial mutant cells in low glucose, primary screen, MELAS cybrids, Rieske KO mouse fibroblasts, CellTiter-Glo (AID 1508586;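 active = mean z-score across replicates of 1.96 or higher in either the MELAS or the Rieske mutant cell line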;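 also: z relative to plate mean and SD of compound and empty wells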).
In test [20] the target is NAD(+) hydrolase SARM1 (Homo sapiens) (UniProt Q6SZW1). The experiment in a line: SARM1 TIR NADase inhibitors, cell lysate, NAD-Glo luminescence (AID 1508614;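 active = compound whose remaining NAD level is above about 45 nM, limit read from the data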;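 also: higher remaining NAD means stronger inhibition of SARM1 NADase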). The note with it: SAM-TIR HEK293T lysate NADase, at 1 µM, stronger effect = higher value.
NAD(+) hydrolase SARM1 (Homo sapiens), sequence (Q6SZW1 whole entry, looked up, the tested form may be a part): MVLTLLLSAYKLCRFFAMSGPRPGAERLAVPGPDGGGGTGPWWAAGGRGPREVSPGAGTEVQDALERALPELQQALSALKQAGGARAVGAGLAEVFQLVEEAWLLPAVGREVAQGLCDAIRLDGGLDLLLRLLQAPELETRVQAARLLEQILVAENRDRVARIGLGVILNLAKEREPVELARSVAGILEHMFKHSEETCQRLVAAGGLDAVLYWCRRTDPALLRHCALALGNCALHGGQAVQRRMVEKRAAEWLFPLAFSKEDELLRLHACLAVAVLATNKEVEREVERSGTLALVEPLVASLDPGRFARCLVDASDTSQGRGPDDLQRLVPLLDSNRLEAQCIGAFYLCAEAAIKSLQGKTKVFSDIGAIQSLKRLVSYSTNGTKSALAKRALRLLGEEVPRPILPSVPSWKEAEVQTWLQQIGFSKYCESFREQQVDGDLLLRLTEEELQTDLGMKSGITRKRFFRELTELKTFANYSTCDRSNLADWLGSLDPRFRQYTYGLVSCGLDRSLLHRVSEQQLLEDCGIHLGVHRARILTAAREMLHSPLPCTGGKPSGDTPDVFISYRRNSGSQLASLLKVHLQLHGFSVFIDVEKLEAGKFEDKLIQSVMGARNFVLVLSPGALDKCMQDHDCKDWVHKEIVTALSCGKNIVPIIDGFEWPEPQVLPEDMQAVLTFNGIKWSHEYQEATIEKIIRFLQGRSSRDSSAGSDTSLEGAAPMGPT
Test [21] has as its target Mitogen-activated protein kinase 7 (Homo sapiens) (UniProt Q13164). The experiment in a line: ERK5 transactivation activators in reporter cells, primary screen, cell-based, HTS (AID 1508626;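 active = luciferase signal above three times the same-plate solvent-only control wells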;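 also: luciferase driven by Gal4-ERK5 fusion binding five Gal4 sites before minimal TATA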). The note with it: HeLa Gal4-ERK5 transactivation, 18 h, at 5 µM, stronger effect = higher value.
Test [22] in a line: viability rescue of complex I mutant cybrids, primary screen, cell-based, galactose medium, ATP luminescence (AID 1645843;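 active = z-score of at least 1.8 in each of two replicates, scored against plate mean and spread of sample wells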;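 also: positive z means more ATP and so rescue of galactose-driven cybrid death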). Particulars: complex I mutant cybrid cells, 72 h, stronger effect = higher value.

“And” between values parts separate entries of the source, which are not always exact repeats. Equal values may be shown once. The source made the active and inactive calls. Unless noted, no rule for the calls is given here.

Mitogen-activated protein kinase 7 (Homo sapiens), sequence (Q13164 whole entry, looked up, the tested form may be a part): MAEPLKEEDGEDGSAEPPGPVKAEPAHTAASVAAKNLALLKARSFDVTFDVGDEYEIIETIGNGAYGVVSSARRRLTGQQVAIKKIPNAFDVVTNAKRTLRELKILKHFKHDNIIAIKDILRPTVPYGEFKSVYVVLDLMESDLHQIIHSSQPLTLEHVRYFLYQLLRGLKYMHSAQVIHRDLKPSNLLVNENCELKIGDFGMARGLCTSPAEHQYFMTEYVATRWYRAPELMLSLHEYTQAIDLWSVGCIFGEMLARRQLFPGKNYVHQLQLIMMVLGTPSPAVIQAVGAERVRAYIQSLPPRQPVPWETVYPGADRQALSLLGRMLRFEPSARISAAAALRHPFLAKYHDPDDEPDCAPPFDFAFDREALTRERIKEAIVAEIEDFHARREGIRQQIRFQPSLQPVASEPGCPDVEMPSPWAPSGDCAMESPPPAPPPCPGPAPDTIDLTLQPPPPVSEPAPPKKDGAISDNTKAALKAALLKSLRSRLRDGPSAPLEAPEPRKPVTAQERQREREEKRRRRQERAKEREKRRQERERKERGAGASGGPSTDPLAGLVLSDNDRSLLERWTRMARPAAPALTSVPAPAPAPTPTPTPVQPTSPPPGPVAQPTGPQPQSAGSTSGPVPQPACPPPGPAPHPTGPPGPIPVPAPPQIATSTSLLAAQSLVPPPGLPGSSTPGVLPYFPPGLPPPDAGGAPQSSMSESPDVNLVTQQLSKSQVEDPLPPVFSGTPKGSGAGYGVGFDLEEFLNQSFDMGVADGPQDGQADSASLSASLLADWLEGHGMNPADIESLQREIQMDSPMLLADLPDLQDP

As for `COP(=S)(OC)Oc1ccc(S(=O)(=O)N(C)C)cc1`, the nuclear beta-catenin stimulation is -1.9% (inactive) in test [1] (at 10 µM) and -0.5% in test [1] (stimulation, at 2 µM). Moreover, in [2], the insulin secretion stimulation was 0.3% (inactive). Moreover, in test [3], the viability decrease is -11.8% (inactive). In test [4], the tube area decrease is -6.5% (inactive). Further, the GLP1 secretion stimulation in test [5] was -1.2% (inactive). Besides, the inhibition of viability in test [6] is 4.9% (inactive). Further, the viability decrease (inhibition) in test [7] was 6.4% (inactive); in test [8], 0% (inactive).
As for `Oc1c(Br)cc(Br)cc1Br`, the nuclear beta-catenin stimulation in test [1] (at 10 µM) was -0.6% (inactive); in [1] (stimulation, at 2 µM), -0.3%. Moreover, the insulin secretion stimulation in [2] was -0.4% (inactive). The viability decrease in test [3] is -83.3% (inactive). For the same molecule, the tube area decrease in [4] was 10% (inactive). For the same molecule, the GLP1 secretion stimulation in test [5] is -3.7% (inactive). For the same molecule, the inhibition of viability in [6] was -18% (inactive). In addition, the viability decrease (inhibition) is 32.1% (inactive) in test [7] and 37.1% (inactive) in test [8].
For `CNC(C)[C@@H](O)c1ccc(O)cc1` (stereo not given in full), the nuclear beta-catenin stimulation in test [1] (at 10 µM) was 0.7% (inactive); in test [1] (stimulation, at 2 µM), 1.3%. The insulin secretion stimulation in test [2] is 4.8% (inactive). For the same molecule, the viability decrease in test [3] is -4.1% (inactive). In addition, the tube area decrease in [4] was -8.3% (inactive). For the same molecule, the GLP1 secretion stimulation in test [5] was -5% (inactive). For the same molecule, the inhibition of viability in [6] was 3.4% (inactive). The viability decrease (inhibition) in [7] was 27.7% (inactive); in test [8], 6% (inactive).
As for `O=C(Nc1ccc(Br)cc1)c1cc(Br)cc(Br)c1O`, the nuclear beta-catenin stimulation in test [1] (at 10 µM) is 28.9% (inactive); in test [1] (stimulation, at 2 µM) it was 0.4%. Moreover, the insulin secretion stimulation in test [2] was -3% (inactive). For the same molecule, the viability decrease in test [3] is 98% (active). In addition, the tube area decrease in test [4] was 108% (active). The GLP1 secretion stimulation in test [5] was -3.5% (inactive). In addition, the inhibition of viability in [6] is 98.2% (active). Besides, the results for the viability decrease (inhibition) in test [7] and in [8] were 94.4% (active) and 100% (active), respectively.
As to `COc1ccc(OC)c(C(O)C(C)N)c1` (stereo not given), the period change in [9] was 0.08 h (inactive). In addition, the survival in test [10] is 3.58 (inactive). In addition, the inhibition (as a rule, the relative decrease from the control value, in per cent) is -2% (inactive) in test [11] and 11.8% (inactive) in [13]. In addition, the fluorescence ratio (interference) in test [12] was 1 (inactive). For the same molecule, the nuclear beta-catenin stimulation in test [1] (at 10 µM) was -1.8% (inactive); in [1] (stimulation, at 2 µM), -1.1%. For the same molecule, the insulin secretion stimulation in test [2] was -0.1% (inactive). Moreover, in test [3], the viability decrease was 4% (inactive). In [4], the tube area decrease was -6.6% (inactive). Moreover, the GLP1 secretion stimulation in test [5] was -3.9% (inactive). For the same molecule, in test [6], the inhibition of viability was -3% (inactive). Further, the viability decrease (inhibition) was -2.5% (inactive) in test [7] and -4.2% (inactive) in test [8]. The red/green cell ratio (normalised) in test [14] (actives lie on both sides) was 0.84 (inactive). Moreover, the normalised cell number in [14] (measured here: epithelial PC-3E GFP cell survival) is 1.33; in test [14] (measured here: mesenchymal TEM4-18 mCherry cell survival), 1.11. For the same molecule, in [15], the activity remaining is 103% (inactive). The remaining activity (commonly the signal under treatment as a percentage of the control signal) in test [16] is 112% (inactive). Besides, the fold change in test [17] (stronger effect = lower value) is 1.09 (inactive) and 0.79 (inactive) and 0.922 (inactive); in [17] (measured here: relative caspase fold change +Dox/-Dox) it was 1.23 and 1.51 and 0.904. For the same molecule, the cell count is 11000 and 8690 and 11600 in test [17] (measured here: total cells with miR-34 induction, stronger effect = lower value); 10000 and 11000 and 12600 in test [17] (measured here: total cells without miR-34 induction). Also, the outcome in test [18] was inactive. The z-score was 0.379 (inactive) in test [19] (MELAS cybrid survival, CellTiter-Glo 48 h, stronger effect = higher value); 0.108 in [19] (Rieske KO mouse fibroblast survival, CellTiter-Glo 72 h); 0.13 (inactive) in [22]. Further, the remaining NAD in test [20] was 10 nM (inactive). Moreover, in test [21], the luciferase signal was 104 AU (inactive).

The values above are taken from PubChem BioAssay.
